Results reported in PubChem BioAssay (NCATS).
Results filed as inconclusive are left out. Active and inactive are the calls of the source. Calls follow the shape of the dose curve; as a rule, active = well fitted curve in the direction sought with a large enough effect; inconclusive = small, poorly fitted or top-dose-only effect, or another doubt; inactive = no such curve, though single readings can be large; an effect the other way counts as inactive or inconclusive. Where a SMILES comes first, the peptide text is derived from it. Bridges are numbered along the chain shown (N, C = ends). [ ]: non-standard residue; d: D form. hArg = N=C(N)NCCCC[C@H](N)C(=O)O; Mpa = O=C(O)CCS

Legend:
[1] = qHTS assay for measurement of the activity of small molecule inhibitors on Zika virus induced Caspase-3 activity in human iPSC derived neural progenitor cells (hNPCs) (AID 1224857); details: hNPCs ZIKV-induced caspase-3/7, Caspase-Glo luminescence, 6 h; series mostly up to 45.7 µM; also: nearly all actives have a fitted effect of over 65% in size
Summary of the method: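 Cells were plated at 350 per well and grown 16 to 20 hours. Compound pretreatment lasted one hour, after which ZIKV (2 FFU/cell) was added for 6 hours. Percent inhibition was normalized between uninfected and infected controls.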

[2] = qHTS assay for measurement of the activity of small molecule inhibitors on Zika virus induced Caspase-3 activity in human astrocytoma cells (AID 1224859); details: SNB-19 ZIKV-induced caspase-3/7, luminescence, 6 h; series mostly up to 45.7 µM
Summary of the method: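 Percent inhibition of virus-induced caspase-3/7 signal is calculated against uninfected and ZIKV-infected control cells. Cells are SNB-19, infected at 2 FFU/cell for 6 h after 1 h compound exposure.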

[3] = qHTS assay to identify small molecule inhibitors of chordoma cells - UCH-1 (AID 1259355); details: UCH-1 chordoma viability, CellTiter-Glo, 48 h, combination, with auranofin plus four topoisomerase inhibitors; series mostly up to 46.1 µM; also: nearly all actives have a fitted effect of over 55% in size
Summary of the method: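 Seed 800 cells per well; incubate overnight at 37 C, 5% CO2. Add test compounds (15 concentrations), then the auranofin–topoisomerase-agent combination. Incubate 48hr, add CellTiter-Glo, wait 30min, read luminescence.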

[4] = qHTS assay to identify small molecule inhibitors of chordoma cells - UCH-2 (AID 1259356); details: UCH-2 chordoma viability, CellTiter-Glo ATP luminescence, 48 h; series mostly up to 46.1 µM
[5] = P-glycoprotein substrates identified in KB-8-5-11 adenocarcinoma cell line, qHTS therapeutic library screen (AID 1346987); details: KB-8-5-11 (P-gp overexpressing) viability, CellTiter-Glo, 72 h; series mostly up to 44.5 µM; also: nearly all actives have a fitted effect of over 65% in size
Summary of the method: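 KB-8-5-11: colchicine-selected sub-line of KB-3-1 over-expressing P-gp; assay medium lacked colchicine. 72 h drug exposure at 37 degree C, CellTiter-Glo.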

[6] = NS1 protein of Zika virus - qHTS assay to identify small molecule inhibitors in human HEK 293 cells (AID 1347053); details: HEK293 ZIKV MR766 infection, NS1 TR-FRET, 24 h; series mostly up to 46.1 µM; also: nearly all actives have a fitted effect of over 55% in size
Summary of the method: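 HEK 293; 20 h pre-culture, 37 C/5% CO2; cpd 1 h pre-infection; ZIKV MR766, MOI = 0.5, 24 h, 37 C; TR-FRET NS1 readout (two anti-NS1 Abs); norm. to no-virus vs infected.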

[7] = qHTS of pediatric cancer cell lines to identify multiple opportunities for drug repurposing: Primary screen for TC32 cells (AID 1347089); details: TC32 Ewing sarcoma viability, CellTiter-Glo luminescence, 48 h; series mostly up to 45.8 µM; also: nearly all actives have a fitted effect of over 60% in size
Summary of the method: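 Luminescent CellTiter-Glo read-out of metabolically active TC32 cells after 48 h compound exposure. Primary: MIPE 11-point, 0.78 nM–46 µM; NPC 8-point, 0.59 nM–46 µM. Confirmatory: 11-point dilutions.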

[8] = qHTS of pediatric cancer cell lines to identify multiple opportunities for drug repurposing: Primary screen for DAOY cells (AID 1347090); details: DAOY medulloblastoma viability, CellTiter-Glo luminescence, 48 h; series mostly up to 46 µM; also: nearly all actives have a fitted effect of over 55% in size
Summary of the method: (§1)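 Cell viability, CellTiter-Glo luminescence; 500-1,000 cells/well, 8- or 11-point titration, 48 h compound exposure at 37 degrees C, 5% CO2. Controls: DMSO neutral, bortezomib 2.3 µM final as positive.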

[9] = qHTS of pediatric cancer cell lines to identify multiple opportunities for drug repurposing: Primary screen for SJ-GBM2 cells (AID 1347091); details: SJ-GBM2 viability, CellTiter-Glo luminescence, 48 h; series mostly up to 46 µM
Summary of the method: as §1

[10] = qHTS of pediatric cancer cell lines to identify multiple opportunities for drug repurposing: Primary screen for A673 cells (AID 1347092); details: A673 Ewing sarcoma viability, CellTiter-Glo ATP luminescence, 48 h; series mostly up to 46 µM; also: nearly all actives have a fitted effect of over 45% in size
Summary of the method: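 A673 cells (500-1,000 cells/well in growth media) were pre-incubated 5 h at 37 degrees C, then exposed to compounds for 48 h. Viability was read as CellTiter-Glo luminescence; concentration-response curves came directly from the primary screen.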

[11] = qHTS of pediatric cancer cell lines to identify multiple opportunities for drug repurposing: Primary screen for SK-N-MC cells (AID 1347093); details: SK-N-MC viability, CellTiter-Glo luminescence, 48 h; series mostly up to 46 µM
Summary of the method: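 Metabolically active cells were quantified by ATP-dependent luminescence (CellTiter-Glo, 15 min at room temperature) following 48 h treatment. Cells had been plated at 500-1,000 per well and settled for 5 h beforehand.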

[12] = qHTS of pediatric cancer cell lines to identify multiple opportunities for drug repurposing: Primary screen for BT-37 cells (AID 1347094); details: BT-37 viability, CellTiter-Glo luminescence, 48 h; series mostly up to 57.3 µM
Summary of the method: (§2)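 Primary screen of approved and investigational compounds on cells in growth media at 37 degrees C, 5% CO2. MIPE set at 11-point and NPC set at 8-point dilutions; viability scored by ATP-based luminescence at 48 hours.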

[13] = qHTS of pediatric cancer cell lines to identify multiple opportunities for drug repurposing: Primary screen for NB-EBc1 cells (AID 1347095); details: NB-EBc1 neuroblastoma viability, CellTiter-Glo luminescence, 48 h; series mostly up to 46 µM
Summary of the method: as §2

[14] = qHTS of pediatric cancer cell lines to identify multiple opportunities for drug repurposing: Primary screen for U-2 OS cells (AID 1347096); details: U-2 OS viability, CellTiter-Glo luminescence, 48 h; series mostly up to 46 µM; also: nearly all actives have a fitted effect of over 50% in size
Summary of the method: (§3)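 Cells (500-1,000/well) rested 5 h, then received compounds for 48 h; metabolically active cells were measured by CellTiter-Glo luminescence. Final concentrations spanned up to 46 µM (MIPE, 11-point) or 0.59 nM-46 µM (NPC, 8-point) in primary screens, 11-point in follow-ups.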

[15] = qHTS of pediatric cancer cell lines to identify multiple opportunities for drug repurposing: Primary screen for Saos-2 cells (AID 1347097); details: Saos-2 viability, CellTiter-Glo ATP luminescence, 48 h; series mostly up to 46 µM; also: nearly all actives have a fitted effect of over 40% in size
Summary of the method: as §2

[16] = qHTS of pediatric cancer cell lines to identify multiple opportunities for drug repurposing: Primary screen for NB1643 cells (AID 1347099); details: NB1643 neuroblastoma viability, CellTiter-Glo luminescence, 48 h; series mostly up to 46 µM; also: nearly all actives have a fitted effect of over 50% in size
Summary of the method: as §2

[17] = qHTS of pediatric cancer cell lines to identify multiple opportunities for drug repurposing: Primary screen for LAN-5 cells (AID 1347100); details: LAN-5 neuroblastoma viability, CellTiter-Glo luminescence, 48 h; series mostly up to 46 µM
Summary of the method: as §3

[18] = qHTS of pediatric cancer cell lines to identify multiple opportunities for drug repurposing: Primary screen for SK-N-SH cells (AID 1347098); details: SK-N-SH viability, CellTiter-Glo luminescence, 48 h; series mostly up to 57 µM; also: nearly all actives have a fitted effect of over 65% in size
Summary of the method: as §3

Measured: Potency

NC(=O)[C@@H]1CSSCCC(=O)N[C@@H](CCCCN=C(N)N)C(=O)NCC(=O)N[C@@H](CC(=O)O)C(=O)N[C@@H](Cc2c[nH]c3ccccc23)C(=O)N2CCC[C@H]2C(=O)N1 ([Mpa][hArg]GDWPC-NH2; disulfide 1-7)
not listed: [18]
inactive: all other assays above

Nc1ncnc2c1ncn2[C@@H]1O[C@H](COP(=O)(O)O)[C@@H](O)[C@H]1O
not listed: [15] | [16]
inactive: all other assays above

CCC(C)(CN(C)C)OC(=O)c1ccccc1 (stereo not given)
not listed: [15]
inactive: all other assays above

Cc1cccc(C(=O)O)c1O
not listed: [18]
inactive: all other assays above

O=S1(=O)OC(c2ccc(O)cc2)(c2ccc(O)cc2)c2ccccc21
not listed: [12]
inactive: all other assays above

CC(=O)NS(=O)(=O)c1ccc(N)cc1
not listed: [14]
inactive: all other assays above

COC(=O)N/N=C/c1c[n+]([O-])c2ccccc2[n+]1[O-]
not listed: [18]
inactive: all other assays above

O=C(O)/C=C/c1ccc(Cn2ccnc2)cc1
not listed: [18]
inactive: all other assays above

O=C1C(c2[nH]c3ccccc3c2O)=Nc2ccccc21
not listed: [14]
inactive: all other assays above

COc1cc(O)cc(O)c1
not listed: [12] | [18]
inactive: all other assays above

Cn1c([N+](=O)[O-])cnc1COC(N)=O
not listed: [12]
inactive: all other assays above

CCc1cccc(CC)c1NC(=O)CN(CC(=O)O)CC(=O)O
not listed: [14]
inactive: all other assays above

CCOC(=O)[C@H](CCc1ccccc1)N[C@@H](C)C(=O)N1CCC[C@H]1C(=O)O
not listed: [12]
inactive: all other assays above

Nc1ccc(C(=O)Oc2ccccc2)c(O)c1
not listed: [15] | [18]
inactive: all other assays above

CCCCCCCCCCCCCCCCN
not listed: [16] | [18]
inactive: all other assays above

CC[N+](CC)(CC(=O)Nc1c(C)cccc1C)Cc1ccccc1
not listed: [14] | [18]
inactive: all other assays above

OCCN1C[C@H](O)[C@@H](O)[C@H](O)[C@H]1CO
not listed: [14]
inactive: all other assays above

O=C(O)CCCCC1CCSS1 (stereo not given)
not listed: [12]
inactive: all other assays above

CC(=O)Oc1cccc(O)c1
not listed: [11] | [16]
inactive: all other assays above

CC(=O)N(CC(O)CO)c1c(I)c(C(=O)NCC(O)CO)c(I)c(C(=O)NCC(O)CO)c1I (stereo not given)
not listed: [11]
inactive: all other assays above

Cn1c(=O)c2c(ncn2CCO)n(C)c1=O
not listed: [11] | [12]
inactive: all other assays above

O=C(NCCCN1CCOCC1)c1ccc(Cl)cc1
not listed: [9]
inactive: all other assays above

Cc1cccc(Nc2ccccc2C(=O)O)c1C
not listed: [11] | [15] | [16]
inactive: all other assays above

Cc1c(C)c2c(c(C)c1OC(=O)c1cccnc1)CC[C@@](C)(CCC[C@H](C)CCC[C@H](C)CCCC(C)C)O2
not listed: [11] | [12] | [16]
inactive: all other assays above

O=c1[nH]c2cc(C(F)(F)F)c(N3CCOCC3)cc2n(CP(=O)(O)O)c1=O
not listed: [11]
inactive: all other assays above

CN1CCCN=C1COC(=O)C(O)(c1ccccc1)C1CCCCC1 (stereo not given)
not listed: [12] | [18]
inactive: all other assays above

CCS(=O)(=O)CCn1c([N+](=O)[O-])cnc1C
not listed: [9]
inactive: all other assays above

OC(CCN1CCCC1)(c1ccccc1)C1CCCCC1 (stereo not given)
not listed: [12] | [15]
inactive: all other assays above

Cn1cc(C(=O)[C@@H]2CCc3nc[nH]c3C2)c2ccccc21
not listed: [11] | [18]
inactive: all other assays above

CCOC(=O)[C@H](CCc1ccccc1)N[C@@H](C)C(=O)N1Cc2cc(OC)c(OC)cc2C[C@H]1C(=O)O
not listed: [11] | [14]
inactive: all other assays above
